The panel holds about 79,000 compounds, 15% with a hit somewhere; the sample as a whole holds those more often. Unmarked numbers belong to inactive results. Active and inactive are the calls of the source. Rule as the data show it: active = growth inhibition above about 70%; inactive = the rest.

Test [1] in a line: NCI Yeast Anticancer Drug Screen. Data for the rad50 strain (AID 155).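 Also: 0% = growth of vehicle-only cultures of the same strain.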 The conditions noted are these: S. cerevisiae rad50 strain growth inhibition, active compounds read high. Summed up: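 Genetically altered yeast (DNA repair pathway); compound treatment; growth inhibition vs vehicle ctrl.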
The nature of test [2]: NCI Yeast Anticancer Drug Screen. Data for the mec2-1 strain (AID 157). Conditions: S. cerevisiae mec2-1 strain, active compounds read high. Summed up: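 Mutant yeast (mec2-1) grown with compound; growth inhibition relative to vehicle control reported.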
Test [3] is described as follows: NCI Yeast Anticancer Drug Screen. Data for the sgs1 mgt1 strain (AID 161).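 Also: 0% = growth of cultures given vehicle only.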 Conditions: S. cerevisiae sgs1 mgt1 strain, active compounds read high. Summed up: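 Yeast cells carrying a defined DNA-repair defect were exposed to test compounds. Growth inhibition was measured relative to vehicle-treated controls.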
The nature of test [4]: NCI Yeast Anticancer Drug Screen. Data for the cln2 rad14 strain (AID 165).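 Also: 0% = growth equal to vehicle treated cultures.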 Conditions: S. cerevisiae cln2 rad14 strain, active compounds read high. Summed up: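 Readout is yeast growth inhibition versus vehicle-treated controls, using a strain with cln2 and rad14 alterations exposed to compound.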
Test [5] can be described thus: NCI Yeast Anticancer Drug Screen. Data for the bub3 strain (AID 167). Conditions: S. cerevisiae bub3 mutant strain, active compounds read high. Summed up:
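Yeast carrying a defined mutation is treated with each compound, and growth is compared with that of vehicle-exposed cells to give inhibition.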

A short description of test [6]: NCI Yeast Anticancer Drug Screen. Data for the mlh1 rad18 strain (AID 175). The conditions noted are these: S. cerevisiae mlh1 rad18 strain growth inhibition, active compounds read high. Put shortly: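 Genetically defined yeast (DNA repair-deficient) exposed to compounds; growth inhibition determined relative to vehicle.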
[7] abbreviates: at 5.0 µM (retest, dose inferred, filed as 0.5).
Where [8] appears, read: at 50.0 µM (retest, dose inferred, filed as 5.0).

Take `CCCCCCC[n+]1ccc(C(=O)c2ccccc2)cc1`: the growth inhibition in test [1] (setting [7]) was 99% (active); in test [1] (setting [8]) it was 99% (active); in test [1] (at 50.0 µM) it was 99.4% (active); in test [2] (setting [7]) it was 100% (active); in test [2] (setting [8]) it was 99% (active); in test [2] (at 50.0 µM), 94.3% (active). Besides, the growth inhibition in test [3] (setting [7]) is 100% (active); in test [3] (setting [8]), 100% (active); in test [3] (at 50.0 µM), 99.5% (active); in test [4] (setting [7]) it was 99% (active); in test [4] (setting [8]) it was 100% (active); in test [4] (at 50.0 µM) it was 80.2% (active). For the same compound, the growth inhibition in test [5] (setting [7]) is 99% (active); in test [5] (setting [8]), 99% (active); in test [5] (at 50.0 µM), 99.3% (active); in test [6] (setting [7]) it was 99% (active); in test [6] (setting [8]) it was 99% (active); in test [6] (at 50.0 µM) it was 99.5% (active).
With `CC(Nc1ccc(S(=O)(=O)Nc2ncccn2)cc1)c1ccc2cccnc2c1O` (stereo not given), the growth inhibition in test [1] (setting [7]) is 38%; in test [1] (setting [8]), 99% (active); in test [1] (at 50.0 µM), 99.5% (active); in test [2] (setting [7]), 2%; in test [2] (setting [8]) it was 99% (active); in test [2] (at 50.0 µM), 99.5% (active). Also, the growth inhibition in test [3] (setting [7]) is 11%; in test [3] (setting [8]) it was 99% (active); in test [3] (at 50.0 µM) it was 98.5% (active); in test [4] (setting [7]), 19%; in test [4] (setting [8]), 99% (active); in test [4] (at 50.0 µM), 96.7% (active). Also, the growth inhibition in test [5] (setting [7]) was 11%; in test [5] (setting [8]), 99% (active); in test [5] (at 50.0 µM) it was 99.3% (active); in test [6] (setting [7]), 14%; in test [6] (setting [8]), 98% (active); in test [6] (at 50.0 µM), 99.2% (active).
For `COc1ccc(C2c3cc4c(cc3OC(O)C2C)OCO4)cc1` (stereo not given), the growth inhibition is -3% in test [1] (setting [7]); 69% in test [1] (setting [8]); 96.8% (active) in test [1] (at 50.0 µM); -6% in test [2] (setting [7]); 49% in test [2] (setting [8]); 93.5% (active) in test [2] (at 50.0 µM). For the same compound, the growth inhibition in test [3] (setting [7]) was -2%; in test [3] (setting [8]), 78% (active); in test [3] (at 50.0 µM) it was 98.3% (active); in test [4] (setting [7]), -2%; in test [4] (setting [8]), 42%; in test [4] (at 50.0 µM) it was 95.3% (active). Besides, the growth inhibition was -2% in test [5] (setting [7]); 67% in test [5] (setting [8]); 97% (active) in test [5] (at 50.0 µM); -1% in test [6] (setting [7]); 74% (active) in test [6] (setting [8]); 97.5% (active) in test [6] (at 50.0 µM).
For the compound `CC1(C)N=C(N)N=C(N)N1c1cccc(OCc2cccc(N)c2)c1`, the growth inhibition in test [1] (setting [7]) was -2%; in test [1] (setting [8]), 1%; in test [1] (at 50.0 µM), 15.8%; in test [2] (setting [7]) it was 12%; in test [2] (setting [8]), -5%; in test [2] (at 50.0 µM), 5.65%. The growth inhibition is -7% in test [3] (setting [7]); 1% in test [3] (setting [8]); -8.35% in test [3] (at 50.0 µM); 13% in test [4] (setting [7]); -9% in test [4] (setting [8]); 65.5% in test [4] (at 50.0 µM). In addition, the growth inhibition in test [5] (setting [7]) was -20%; in test [5] (setting [8]), -4%; in test [5] (at 50.0 µM) it was -36.9%; in test [6] (setting [7]), 5%; in test [6] (setting [8]), 1%; in test [6] (at 50.0 µM), 9.1%.
As to `Cc1ccc(C(=O)OCC(C)C)cc1N=NN(C)C`, the growth inhibition is 4% in test [1] (setting [7]); 21% in test [1] (setting [8]); 68.8% in test [1] (at 50.0 µM); -3% in test [2] (setting [7]); -6% in test [2] (setting [8]); 19.9% in test [2] (at 50.0 µM). In addition, the growth inhibition is -5% in test [3] (setting [7]); 14% in test [3] (setting [8]); 29.4% in test [3] (at 50.0 µM); 7% in test [4] (setting [7]); 31% in test [4] (setting [8]); 38.8% in test [4] (at 50.0 µM). Further, the growth inhibition in test [5] (setting [7]) is -1%; in test [5] (setting [8]) it was 48%; in test [5] (at 50.0 µM), 31.1%; in test [6] (setting [7]), -24%; in test [6] (setting [8]), 38%; in test [6] (at 50.0 µM), 8.3%.
Regarding `CC(C)Cn1cnc2c(SCc3ccc(Cl)cc3Cl)nc(N)nc21`, the growth inhibition in test [1] (setting [7]) is 0%; in test [1] (setting [8]), 46%; in test [1] (at 50.0 µM), 36.7%; in test [2] (setting [7]), -1%; in test [2] (setting [8]), 38%; in test [2] (at 50.0 µM), 29.9%. Besides, the growth inhibition in test [3] (setting [7]) was 20%; in test [3] (setting [8]), 45%; in test [3] (at 50.0 µM), 90.8% (active); in test [4] (setting [7]) it was -15%; in test [4] (setting [8]) it was 44%; in test [4] (at 50.0 µM), 41.2%. In addition, the growth inhibition in test [5] (setting [7]) is 4%; in test [5] (setting [8]), 32%; in test [5] (at 50.0 µM), 38.7%; in test [6] (setting [7]) it was -3%; in test [6] (setting [8]), 66%; in test [6] (at 50.0 µM), 66.8%.
For the compound `CCCn1c(=O)c2ccccc2[n+]2c(-c3ccc([N+](=O)[O-])cc3)csc12`, the growth inhibition in test [1] (setting [7]) was 5%; in test [1] (setting [8]), 91% (active); in test [1] (at 50.0 µM), 93% (active); in test [2] (setting [7]), 1%; in test [2] (setting [8]), 92% (active); in test [2] (at 50.0 µM), 91.8% (active). For the same compound, the growth inhibition in test [3] (setting [7]) is 1%; in test [3] (setting [8]) it was 67%; in test [3] (at 50.0 µM) it was 92.1% (active); in test [4] (setting [7]), -7%; in test [4] (setting [8]) it was 77% (active); in test [4] (at 50.0 µM), 67.1%. The growth inhibition was -17% in test [5] (setting [7]); 97% (active) in test [5] (setting [8]); 93.5% (active) in test [5] (at 50.0 µM); 11% in test [6] (setting [7]); 85% (active) in test [6] (setting [8]); 92.2% (active) in test [6] (at 50.0 µM).
In the case of `CCCCC(CCCC)=NNC(=S)SC`, the growth inhibition is 4% in test [1] (setting [7]); 85% (active) in test [1] (setting [8]); 83.9% (active) in test [1] (at 50.0 µM); 5% in test [2] (setting [7]); 62% in test [2] (setting [8]); 45.1% in test [2] (at 50.0 µM). Also, the growth inhibition in test [3] (setting [7]) is 3%; in test [3] (setting [8]), 79% (active); in test [3] (at 50.0 µM), 66%; in test [4] (setting [7]), -3%; in test [4] (setting [8]) it was 17%; in test [4] (at 50.0 µM), -27.6%. Further, the growth inhibition was 2% in test [5] (setting [7]); 80% (active) in test [5] (setting [8]); 74.1% (active) in test [5] (at 50.0 µM); -3% in test [6] (setting [7]); 87% (active) in test [6] (setting [8]); 56.9% in test [6] (at 50.0 µM).
For `CC(CCC(=O)O)[C@H]1CCC2[C@@H]3CC(O)[C@@H]4CC(O)CC[C@]4(C)C3CC[C@@]21C` (stereo not given in full), the growth inhibition in test [1] (setting [7]) is -5%; in test [1] (setting [8]), 44%; in test [1] (at 50.0 µM), 75.4% (active); in test [2] (setting [7]), -10%; in test [2] (setting [8]), 58%; in test [2] (at 50.0 µM), 74.5% (active). Also, the growth inhibition is 5% in test [3] (setting [7]); 64% in test [3] (setting [8]); 77.3% (active) in test [3] (at 50.0 µM); 14% in test [4] (setting [7]); 70% (active) in test [4] (setting [8]); 76.2% (active) in test [4] (at 50.0 µM). The growth inhibition in test [5] (setting [7]) is -6%; in test [5] (setting [8]) it was 84% (active); in test [5] (at 50.0 µM), 50.5%; in test [6] (setting [7]), -8%; in test [6] (setting [8]) it was 71% (active); in test [6] (at 50.0 µM), 67.7%.
Regarding `Cc1ccc(/C=N/NC(N)=S)cc1C`, the growth inhibition in test [1] (setting [7]) was -6%; in test [1] (setting [8]), 18%; in test [1] (at 50.0 µM) it was 45.1%; in test [2] (setting [7]) it was -4%; in test [2] (setting [8]), 3%; in test [2] (at 50.0 µM) it was 10.8%. For the same compound, the growth inhibition in test [3] (setting [7]) was -5%; in test [3] (setting [8]) it was 9%; in test [3] (at 50.0 µM) it was 61.7%; in test [4] (setting [7]) it was -12%; in test [4] (setting [8]), -13%; in test [4] (at 50.0 µM) it was -11.1%. Besides, the growth inhibition in test [5] (setting [7]) was -4%; in test [5] (setting [8]) it was -2%; in test [5] (at 50.0 µM), 34.8%; in test [6] (setting [7]), -6%; in test [6] (setting [8]), 7%; in test [6] (at 50.0 µM) it was 65.6%.

Source of the values: PubChem BioAssay (NCI).
